Experimental data published in PubChem BioAssay.
For part of these data: Entries with a potency or affinity are not part of this list. Active and inactive are the calls of the source.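 Rule for the calls, unless noted: active = membrane potential signal rise above negative control mean plus 3 SD in both duplicates, also active in the earlier TRPC4 screen; inactive = the rest.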

Tests used:
[1] = test system: TRPC4 beta (transient receptor potential cation channel C4), mouse; test: activators of mouse TRPC4 channel, confirmation, cell-based, Fluo4 calcium, HEK293 TRPC4beta/mu-opioid, duplicates, 10 µM (AID 2426;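 active = fluorescence ratio normalized to control raised more than 50% in primary screen plus both repeat runs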); settings: Fluo4 calcium fluorescence, at 10 µM; stronger effect = higher value
[2] = test system: transient receptor potential cation channel C4 beta (TRPC4), mouse; test: activators of mouse TRPC4 channel, confirmation, cell-based, second round, Fluo4, HEK293 TRPC4beta/mu-opioid, 1 µM (AID 2461;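 active = primary screen active and over 50% activation in each of two duplicate runs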); settings: Fluo4 calcium fluorescence, at 1 µM; stronger effect = higher value
[3] = test system: TRPC4 (transient receptor potential cation channel C4 beta), mouse; test: positive allosteric modulators of mouse TRPC4, confirmation, cell-based, second round, Fluo-4, HEK293 TRPC4beta/mu-opioid, 1 µM (AID 2554;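 active = primary screen hit whose fluorescence ratio, in both repeats, exceeds the weak agonist control mean by 3 SD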); settings: DAMGO EC20, Fluo-4 calcium flux, at 1 µM; stronger effect = higher value
[4] = test system: TRPC4 beta (transient receptor potential cation channel C4), mouse; test: positive allosteric modulators of mouse TRPC4, confirmation, cell-based, Fluo-4, HEK293 TRPC4beta/mu-opioid (AID 2555;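 active = primary screen hit whose calcium fluorescence ratio, in both repeats, exceeds the weak agonist control mean by 3 SD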); settings: DAMGO EC20, Fluo-4 calcium flux, at 10 µM; stronger effect = higher value
[5] = target: Short transient receptor potential channel 4 (Mus musculus) (UniProt Q9QUQ5); test: inhibitors of mouse TRPC4 channel, confirmation, cell-based, Fluo4, HEK293 TRPC4beta/mu-opioid (AID 2636;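 active = calcium signal cut by more than 3 SD below the full-agonist control yet still positive, in both repeats and the earlier primary screen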); settings: DAMGO, Fluo4 calcium flux, at 10 µM; stronger effect = higher value
[6] = target: Short transient receptor potential channel 4 (Mus musculus) (UniProt Q9QUQ5); test: inhibitors of mouse TRPC4 channel, confirmation, cell-based, second round, Fluo4, HEK293 TRPC4beta/mu-opioid, 1 µM (AID 2637;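 active = calcium signal ratio cut to more than 3 SD under the fully stimulated control mean yet still positive, in both repeats and the primary screen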;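 for inhibition: percent of integrated ratio relative to wells lacking test compound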); settings: Fluo4 calcium flux, DAMGO, at 1 µM; stronger effect = higher value
[7] = target: Short transient receptor potential channel 4 (Mus musculus) (UniProt Q9QUQ5); test: mouse TRPC4 channel activators, dose response, cell-based, HEK293 TRPC4/mu-opioid, Fluo-4 calcium (AID 434937;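 active = primary screen activator hit with a dose response curve and TRPC4 channel activation at any tested dose; inactive = no activation, no dose response, or not a primary hit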)
[8] = target: Short transient receptor potential channel 4 (Mus musculus) (UniProt Q9QUQ5); test: TRPC4 positive allosteric modulators, dose response, cell-based, HEK293 TRPC4/mu-opioid, Fluo-4 calcium, EC20 DAMGO (AID 434941;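 active = earlier screen potentiator hit that boosts the TRPC4 ion channel at some dose, with a dose response; inactive = no potentiation, no dose response, or not a prior hit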;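 note: calcium entry triggered by an EC20 dose of DAMGO at the co-expressed mu-opioid receptor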)
[9] = target: Short transient receptor potential channel 4 (Mus musculus) (UniProt Q9QUQ5); test: mouse TRPC4 channel inhibitors, dose response, cell-based, HEK293 TRPC4/mu-opioid, Fluo-4 calcium (AID 434942;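 active = primary screen inhibitor hit that blocks the TRPC4 channel at some tested dose, yielding a dose curve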)
[10] = target: Short transient receptor potential channel 6 (Mus musculus) (UniProt Q61143); test: inhibition of mouse TRPC6 channel, confirmation, selectivity assay for TRPC4 inhibitor project, cell-based, HEK293, membrane potential dye, duplicate (AID 434948;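 active = active in primary screen and both duplicates, each dropping signal beyond three positive-control SD with fluorescence still positive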); settings: HEK293 TRPC6, membrane potential dye fluorescence, at 10 µM, stimulated with maximal-effect acetylcholine; stronger effect = higher value
[11] = target: Short transient receptor potential channel 6 (Mus musculus) (UniProt Q61143); test: activation of mouse TRPC6 channel, confirmation, selectivity assay for TRPC4 activator project, cell-based, HEK293, membrane potential dye, duplicate (AID 434950); settings: HEK293 TRPC6, membrane potential fluorescence, at 10 µM; stronger effect = higher value;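 for activation: 0% = buffer only wells and 100% = acetylcholine maximal-effect wells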
[12] = target: Short transient receptor potential channel 6 (Mus musculus) (UniProt Q61143); test: TRPC6 potentiation by TRPC4 potentiator hits, confirmation, selectivity assay for TRPC4 potentiator project, HEK293 cells, membrane potential dye, duplicate (AID 434952;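 active = compound raising the membrane signal above positive-control mean plus 3 SD in both repeats, and a primary screen hit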); settings: HEK293 TRPC6, membrane potential dye fluorescence, at 10 µM, maximal acetylcholine added after compound; stronger effect = higher value
[13] = target: Short transient receptor potential channel 4 (Mus musculus) (UniProt Q9QUQ5); test: calcium flux activators in TRPC4/5HT1a cells, counter-screen for TRPC4 activator project, cell-based, second counter screen, HEK293 TRPC4/5HT1a, Fluo-4 (AID 434977;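 active = calcium signal rise above buffer-control mean plus 5 SD in both duplicates, and also a hit in the primary screen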); settings: Fluo-4 calcium flux, at 10 µM; stronger effect = higher value
[14] = calcium flux inhibitors in TRPC4/5HT1a cells, confirmation, counter-screen for TRPC4 inhibitor project, cell-based, second counter screen, HEK293 TRPC4/5HT1a, Fluo-4 (AID 434978;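 active = primary screen active whose calcium signal fell more than 3 SD beyond the full-serotonin control mean in both duplicate plates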;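 for outcome: serotonin given first at submaximal then at maximal dose after compound preincubation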); settings: Fluo-4 calcium flux, at 10 µM, serotonin added to trigger calcium flux; stronger effect = higher value
[15] = test system: TRPC4 (mouse), co-expressed with 5HT1a in HEK293; test: calcium flux potentiators in TRPC4/5HT1a cells, confirmation, counter-screen for TRPC4 potentiator project, cell-based, second counter screen, HEK293 TRPC4/5HT1a, Fluo-4 (AID 434979;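 active = signal rise over 3 SD above mean of control wells given weak agonist, in both repeats and first screen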); settings: Fluo-4 calcium flux, at 10 µM, serotonin added at its EC20 dose; stronger effect = higher value
[16] = calcium flux activation in mu-opioid HEK293 cells, confirmation, counter-screen for TRPC4 activator project, cell-based, HEK293 mu-opioid receptor line (AID 449723;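 active = hit in primary screen, with calcium signal over 5 SD above buffer well mean in both duplicates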;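 note: counter screen cells carry the mu-opioid receptor alone and lack TRPC4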); settings: Fluo-4 calcium fluorescence, at 10 µM; stronger effect = higher value
[17] = calcium flux enhancement in mu-opioid HEK293 cells, confirmation, counter-screen for TRPC4 allosteric potentiator project, cell-based, HEK293 mu-opioid receptor line (AID 449724;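 active = calcium signal rise more than 3 SD above the low-dose agonist control mean, in both duplicate plates and the primary screen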); settings: Fluo-4 calcium flux, at 10 µM, compound added before EC20 DAMGO stimulus; stronger effect = higher value

Chain of Short transient receptor potential channel 4 (Mus musculus) (Q9QUQ5 whole entry, looked up): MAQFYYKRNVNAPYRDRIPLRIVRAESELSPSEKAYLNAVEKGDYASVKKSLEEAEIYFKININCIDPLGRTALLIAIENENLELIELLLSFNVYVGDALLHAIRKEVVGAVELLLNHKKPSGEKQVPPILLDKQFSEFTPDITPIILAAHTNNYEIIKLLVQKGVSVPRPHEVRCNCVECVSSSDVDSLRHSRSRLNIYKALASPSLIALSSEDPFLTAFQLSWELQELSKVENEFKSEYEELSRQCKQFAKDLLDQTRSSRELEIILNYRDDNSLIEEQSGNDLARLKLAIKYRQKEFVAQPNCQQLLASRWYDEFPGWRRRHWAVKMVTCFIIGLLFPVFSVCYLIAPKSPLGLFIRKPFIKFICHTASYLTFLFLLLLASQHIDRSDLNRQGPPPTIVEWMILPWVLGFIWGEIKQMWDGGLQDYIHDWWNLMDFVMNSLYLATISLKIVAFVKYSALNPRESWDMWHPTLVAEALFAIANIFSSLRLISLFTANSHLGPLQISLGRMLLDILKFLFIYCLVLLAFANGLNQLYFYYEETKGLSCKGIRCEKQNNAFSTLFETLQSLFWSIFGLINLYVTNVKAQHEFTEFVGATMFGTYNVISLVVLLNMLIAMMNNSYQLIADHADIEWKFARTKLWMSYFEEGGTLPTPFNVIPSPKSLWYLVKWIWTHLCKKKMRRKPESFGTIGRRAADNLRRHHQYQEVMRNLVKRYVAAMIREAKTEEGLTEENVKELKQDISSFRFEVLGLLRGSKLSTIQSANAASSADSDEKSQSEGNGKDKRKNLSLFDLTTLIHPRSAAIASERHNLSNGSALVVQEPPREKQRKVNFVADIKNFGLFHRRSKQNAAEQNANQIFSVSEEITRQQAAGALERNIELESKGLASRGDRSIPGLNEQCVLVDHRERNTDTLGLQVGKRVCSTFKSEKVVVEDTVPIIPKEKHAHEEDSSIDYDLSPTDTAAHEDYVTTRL
Chain of Short transient receptor potential channel 6 (Mus musculus) (Q61143 whole entry, looked up): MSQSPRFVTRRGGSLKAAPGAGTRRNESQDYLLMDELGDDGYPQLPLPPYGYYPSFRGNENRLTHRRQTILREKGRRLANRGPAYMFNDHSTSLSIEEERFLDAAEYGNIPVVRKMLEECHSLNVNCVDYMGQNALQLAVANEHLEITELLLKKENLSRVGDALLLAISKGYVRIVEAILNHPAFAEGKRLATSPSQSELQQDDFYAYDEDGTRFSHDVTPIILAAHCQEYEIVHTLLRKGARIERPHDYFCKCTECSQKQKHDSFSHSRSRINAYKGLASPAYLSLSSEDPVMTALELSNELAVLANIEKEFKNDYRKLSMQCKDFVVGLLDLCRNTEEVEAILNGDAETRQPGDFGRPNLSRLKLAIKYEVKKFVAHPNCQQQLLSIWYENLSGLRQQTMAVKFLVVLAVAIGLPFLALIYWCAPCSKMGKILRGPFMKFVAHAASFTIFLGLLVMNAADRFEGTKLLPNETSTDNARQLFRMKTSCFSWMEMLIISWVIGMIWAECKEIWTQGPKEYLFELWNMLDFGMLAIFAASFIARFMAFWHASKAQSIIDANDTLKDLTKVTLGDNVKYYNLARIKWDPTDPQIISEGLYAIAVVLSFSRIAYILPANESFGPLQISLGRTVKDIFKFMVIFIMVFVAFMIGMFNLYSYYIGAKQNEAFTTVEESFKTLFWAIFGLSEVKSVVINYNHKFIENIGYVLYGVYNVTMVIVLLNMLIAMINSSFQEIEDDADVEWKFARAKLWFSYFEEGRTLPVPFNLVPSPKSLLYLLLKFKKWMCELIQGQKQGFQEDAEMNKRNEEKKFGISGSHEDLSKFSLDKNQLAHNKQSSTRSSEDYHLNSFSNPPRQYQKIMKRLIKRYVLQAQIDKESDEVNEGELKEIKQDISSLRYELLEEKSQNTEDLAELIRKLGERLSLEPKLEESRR

CCOc1ccc(-n2c(C)cc(/C=C3/C(=N)N4C(=NC3=O)SN=C4S(C)(=O)=O)c2C)cc1
inactive: outcome [1] | outcome [2] | outcome [3] | outcome [4] | outcome [5] | outcome [6] | outcome [7] | outcome [8] | outcome [9] | outcome [10] | outcome [11] | outcome [12] | outcome [13] | outcome [14] | outcome [15] | outcome [16] | outcome [17]

CCOC(=O)CSc1nc2ccccc2c(=O)n1C1CCCC1
inactive: outcome [1] | outcome [2] | outcome [3] | outcome [4] | outcome [5] | outcome [6] | outcome [7] | outcome [8] | outcome [9] | outcome [10] | outcome [11] | outcome [12] | outcome [13] | outcome [14] | outcome [15] | outcome [16] | outcome [17]

CCOC(=O)Cc1csc(NC(=O)NC2(C(F)(F)F)Oc3cc(Cl)c(Cl)cc3O2)n1
active: inhibition [5] 47% | inhibition [6] 41% | inhibition [14] 39.5%
inactive: outcome [1] | outcome [2] | outcome [3] | outcome [4] | outcome [7] | outcome [8] | outcome [9] | outcome [10] | outcome [11] | outcome [12] | outcome [13] | outcome [15] | outcome [16] | outcome [17]

CCN(CC)CCCNC(=S)N1CCN(c2nc3ccccc3n2CC)CC1
active: potentiation [15] 17.1%
inactive: outcome [1] | outcome [2] | outcome [3] | outcome [4] | outcome [5] | outcome [6] | outcome [7] | outcome [8] | outcome [9] | outcome [10] | outcome [11] | outcome [12] | outcome [13] | outcome [14] | outcome [16] | outcome [17]

Cc1n[nH]c(C)c1Cc1c(F)cccc1Cl
active: inhibition [5] 94%
inactive: outcome [1] | outcome [2] | outcome [3] | outcome [4] | outcome [6] | outcome [7] | outcome [8] | outcome [9] | outcome [10] | outcome [11] | outcome [12] | outcome [13] | outcome [14] | outcome [15] | outcome [16] | outcome [17]

COc1ccc(F)cc1C(=O)C1CCCN(Cc2cccn2-c2ccccn2)C1 (stereo not given)
inactive: outcome [1] | outcome [2] | outcome [3] | outcome [4] | outcome [5] | outcome [6] | outcome [7] | outcome [8] | outcome [9] | outcome [10] | outcome [11] | outcome [12] | outcome [13] | outcome [14] | outcome [15] | outcome [16] | outcome [17]

Cc1ccc(NS(=O)(=O)c2ccc(NS(=O)(=O)c3cccs3)cc2)cc1
inactive: outcome [1] | outcome [2] | outcome [3] | outcome [4] | outcome [5] | outcome [6] | outcome [7] | outcome [8] | outcome [9] | outcome [10] | outcome [11] | outcome [12] | outcome [13] | outcome [14] | outcome [16] | outcome [17]
active: potentiation [15] 15%

Cc1ccc(-c2ccc3c(c2)S(=O)(=O)c2ccccc2C3=O)cc1
inactive: outcome [1] | outcome [2] | outcome [3] | outcome [4] | outcome [5] | outcome [6] | outcome [7] | outcome [8] | outcome [9] | outcome [10] | outcome [11] | outcome [12] | outcome [13] | outcome [14] | outcome [15] | outcome [16] | outcome [17]

CC(=O)C1=C(O)C(=O)N(Cc2ccco2)C1c1ccc2c(c1)OCO2 (stereo not given)
active: inhibition [5] 94% | inhibition [6] 47%
inactive: outcome [1] | outcome [2] | outcome [3] | outcome [4] | outcome [7] | outcome [8] | outcome [9] | outcome [10] | outcome [11] | outcome [12] | outcome [13] | outcome [14] | outcome [15] | outcome [16] | outcome [17]

CCN1CCN(c2ccc(S(=O)(=O)N3CCCCC3)cc2NC(=O)c2cccc(F)c2)CC1
active: potentiation [15] 18.4%
inactive: outcome [1] | outcome [2] | outcome [3] | outcome [4] | outcome [5] | outcome [6] | outcome [7] | outcome [8] | outcome [9] | outcome [10] | outcome [11] | outcome [12] | outcome [13] | outcome [14] | outcome [16] | outcome [17]

O=c1oc2ccccc2c(O)c1/C=C1\C=Nc2ccccc21
inactive: outcome [1] | outcome [2] | outcome [3] | outcome [4] | outcome [5] | outcome [6] | outcome [7] | outcome [8] | outcome [9] | outcome [10] | outcome [12] | outcome [13] | outcome [14] | outcome [15] | outcome [16] | outcome [17]
active: activation [11] 32.5%

Cc1cc2cc(CN(Cc3cccs3)C(=S)NCc3ccco3)c(=O)[nH]c2cc1C
inactive: outcome [1] | outcome [2] | outcome [3] | outcome [4] | outcome [5] | outcome [6] | outcome [7] | outcome [8] | outcome [9] | outcome [10] | outcome [11] | outcome [12] | outcome [13] | outcome [14] | outcome [15] | outcome [16] | outcome [17]

O=C(COc1ccccc1)NC1CCCCCCC1
active: potentiation [3] 9% | potentiation [4] 33% | potentiation [15] 40.7%
inactive: outcome [1] | outcome [2] | outcome [5] | outcome [6] | outcome [7] | outcome [8] | outcome [9] | outcome [10] | outcome [11] | outcome [12] | outcome [13] | outcome [14] | outcome [16] | outcome [17]

COc1ccc(C(=O)/C=C/C(=O)N(CC(=O)NC2CCCCC2)CC2CCCO2)c(O)c1 (stereo not given)
inactive: outcome [1] | outcome [2] | outcome [3] | outcome [4] | outcome [5] | outcome [6] | outcome [7] | outcome [8] | outcome [9] | outcome [10] | outcome [11] | outcome [12] | outcome [13] | outcome [14] | outcome [15] | outcome [16] | outcome [17]

NS(=O)(=O)c1ccc(CCNCc2cc(Br)ccc2OCc2ccccc2)cc1
inactive: outcome [1] | outcome [2] | outcome [3] | outcome [4] | outcome [5] | outcome [6] | outcome [7] | outcome [8] | outcome [9] | outcome [10] | outcome [11] | outcome [12] | outcome [13] | outcome [14] | outcome [15] | outcome [16] | outcome [17]
